Values joined by “and” are separate entries in the source; they are usually repeats but may differ in a detail not shown here. Equal values may be shown once. Inconclusive results are not listed. Active and inactive are the calls of the source. Calls come from the whole dose curve; as a rule, active = well fitted inhibition curve with a large enough effect; inconclusive = small, poorly fitted or top-dose-only effect; inactive = flat fitted curve, though single readings scatter.
test system: not listed separately; assay: qHTS Assay for Lipid Storage Modulators (AID 1519); details: Drosophila S3 cells, BODIPY lipid droplet/cell ratio, laser cytometry; measured here: lipid channel max response; cells loaded with oleic acid
Summary of the method: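 Cells seeded at 5,000 per well were treated with compounds over a concentration series and loaded with oleic acid (400 uM, as added). Lipid droplet fluorescence (488 nm excitation, 500-530 nm channel) was read by laser-scanning cytometry and normalized to 20 uM Triacsin C.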

| SMILES | max response |
| --- | --- |
| COc1ccc(C(=O)O)c(O)c1OC | 18.5% |
| COc1c(-c2ccc(O)c(O)c2)oc2cc(O)cc(O)c2c1=O | -17.7% |
| CCOC(=O)c1c(C)cc(OC)cc1O | -5.56% |
| O=C(c1cccc(F)c1)N1CCC[C@@]2(CCN(C(c3ccccc3)c3ccccc3)C2)C1 | -12.6% |
| CC(=O)Oc1ccc2c(c1C(C)C)CCC1C(C)(C)CCC[C@@]21C (some centres undefined) | 20.3% |
| COC(=O)CCCOc1ccc(Cl)cc1Cl | 23% |
| NCC1OC(n2cnc3c(=O)[nH]c(N)nc32)C(O)C1O (centres undefined) | -2.83% |
| Nc1nc2n[nH]nc2c(=O)[nH]1 | 11% |
| CC(=O)OC1CC2C(C)(C)CCC(=O)[C@@]2(C)C2CC[C@@]3(C)C(c4ccoc4)OC(=O)C4OC43[C@]12C (some centres undefined) | 3.26% |
| O=c1cc(-c2ccc(O)c(O)c2)oc2cc(OC3OC(CO)C(O)C(O)C3O)cc(O)c12 (centres undefined) | 11.2% |
| C=CC(C1=CC(=O)C(OC)=CC1=O)c1ccccc1 (centres undefined) | -12.3% |
| COc1ccc(-c2cc(=O)c3c(OC)c(OC)c(OC)c(OC)c3o2)cc1 | -24.9% |
| COc1ccccc1CNc1ncnc2ccc(-c3cccnc3)cc12 | -6.23% |
| CC1(C)C(O)CC[C@]2(C)C1CC[C@@]1(C)C2C(=O)C=C2[C@@H]3C[C@@](C)(C(=O)O)CC[C@@]3(C)CCC21C (some centres undefined) | 28.1% |
| O=c1c(-c2ccccc2)coc2cc(O)cc(O)c12 | 7.42% |
| COC(=O)c1c(OC)cc2c(c1C)Oc1c(Cl)c(OC(C)=O)c(Cl)c(C)c1C(=O)O2 | 13% |
| COc1ccc2c(c1)OCc1c-2oc2cc(OC)ccc12 | 8.38% |
| Cc1ccccc1-c1ccc2ncnc(N(C)Cc3ccco3)c2c1 | 23.2% |
| O=c1c(O)c(-c2ccc(O)c(O)c2)oc2c(OC3OC(CO)C(O)C(O)C3O)c(O)cc(O)c12 (centres undefined) | 7.27% |
| CN(Cc1ccco1)c1nc(-c2cccc(C#N)c2)nc2ccccc12 | 12.8% |

| SMILES | max response |
| --- | --- |
| COc1ccc(-c2nc3cnc(Nc4cccc(OC)c4)nc3n(CCC#N)c2=O)cc1 | -2.36% |
| CC1=CC2C(CC1=O)C(C)=CCC2C(C)C (centres undefined) | 5.28% |
| CC1(C)C=CC(=O)[C@]2(C)C1CC(=O)[C@]1(C)C2CC[C@@]2(C)C(c3ccoc3)OC(=O)C3OC321 (some centres undefined) | -18.1% |
| COc1ccc2c(c1)[C@@]1(C)CCC[C@](C)(CO)C1CC2 (some centres undefined) | 28.8% |
| COc1ccc2c(c1)OCC(Cc1ccc(OC)c(OC(C)=O)c1)C2=O (centres undefined) | -2.44% |
| CC(=O)OC1CCC23CC1(C)CCC2C(C)(C)CC3OC(C)=O (centres undefined) | 6.37% |
| C#C[C@]1(OC(C)=O)CCC2C3CCC4=CC(=O)CCC4C3CC[C@]21C (some centres undefined) | -26.2% |
| COC(=O)c1c(OC)cc2c(c1C)Oc1c(Cl)c(O)c(Cl)c(C)c1C(=O)O2 | -5.08% |
| CN(Cc1ccco1)c1nc(-c2ccccc2Cl)nc2ccccc12 | 24.3% |
| O=C1CC[C@@]23/C=C/C(=O)NCCCCNCCCNC(=O)/C=C/c4ccc(c2c4)OC3C1 (some centres undefined) | 1.79% |
| O=C(O)c1cc(O)c2c(c1)C(=O)c1cc(O)cc(O)c1C2=O | 36.4% |
| COc1ccc2c(c1)OC/C(=C/c1ccc(O)c(O)c1)C2=O | 11.7% |
| CC(=O)OC1CC[C@]2(C)C(CC(OC(C)=O)[C@@]3(C)C4=CC(=O)OC(c5ccoc5)[C@]4(C)CCC23)C1(C)C (some centres undefined) | -14.8% and -4.52% and 18.3% |
| COc1cccc(-c2nc(Nc3ccncc3)c3ccccc3n2)c1 | -19.7% |
| N#C/C(=C\c1ccc(O)c(O)c1)C(=O)NCCCCc1ccccc1 | 17.3% |
| COc1cccc(-c2cncnc2NCc2ccc(OC)cc2OC)c1 | 8.96% |
| CC(=O)Oc1ccc2c(c1)CCC1C2CC[C@]2(C)C(OC(C)=O)CCC12 (some centres undefined) | 4.34% |
| COc1cc(-c2coc3cc(OCc4ccccc4)c(OC)c(O)c3c2=O)cc(O)c1OC | -4.66% |
| COc1cc(C/C=C/c2ccccc2)c(OC)cc1O | 7.15% |
| N[C@H](C(=O)O)C(O)C(O)C(O)CO (some centres undefined) | 3.07% |

target: Ubiquitin carboxyl-terminal hydrolase 1 (Homo sapiens) (UniProt O94782); assay: Inhibitors of USP1/UAF1: Pilot qHTS (AID 504865); details: purified USP1/UAF1, Ub-rhodamine cleavage fluorescence; series mostly up to 54.9 µM; activity change, negative = inhibition: at the top concentration; note: nearly all actives have a fitted effect of over 35% in size; note: potency is the fitted concentration of half-maximal effect;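 for activity change, negative = inhibition: rhodamine fluorescence freed from ubiquitin-rhodamine substrate followed over time; top concentration of the series differs between compounds; % is set by controls: 0 for no effect and ±100 for the full control effect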
Summary of the method: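 In 50mM HEPES pH 7.8 containing 0.5mM EDTA, 1mM TCEP, 0.1 mg/ml BSA and 0.01% Tween-20, 1nM USP1/UAF1 is exposed to compound for 15 min, then Ub-Rho (150nM final) is added and fluorescence is read over time.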

Chain of Ubiquitin carboxyl-terminal hydrolase 1 (Homo sapiens) (O94782 whole entry, looked up): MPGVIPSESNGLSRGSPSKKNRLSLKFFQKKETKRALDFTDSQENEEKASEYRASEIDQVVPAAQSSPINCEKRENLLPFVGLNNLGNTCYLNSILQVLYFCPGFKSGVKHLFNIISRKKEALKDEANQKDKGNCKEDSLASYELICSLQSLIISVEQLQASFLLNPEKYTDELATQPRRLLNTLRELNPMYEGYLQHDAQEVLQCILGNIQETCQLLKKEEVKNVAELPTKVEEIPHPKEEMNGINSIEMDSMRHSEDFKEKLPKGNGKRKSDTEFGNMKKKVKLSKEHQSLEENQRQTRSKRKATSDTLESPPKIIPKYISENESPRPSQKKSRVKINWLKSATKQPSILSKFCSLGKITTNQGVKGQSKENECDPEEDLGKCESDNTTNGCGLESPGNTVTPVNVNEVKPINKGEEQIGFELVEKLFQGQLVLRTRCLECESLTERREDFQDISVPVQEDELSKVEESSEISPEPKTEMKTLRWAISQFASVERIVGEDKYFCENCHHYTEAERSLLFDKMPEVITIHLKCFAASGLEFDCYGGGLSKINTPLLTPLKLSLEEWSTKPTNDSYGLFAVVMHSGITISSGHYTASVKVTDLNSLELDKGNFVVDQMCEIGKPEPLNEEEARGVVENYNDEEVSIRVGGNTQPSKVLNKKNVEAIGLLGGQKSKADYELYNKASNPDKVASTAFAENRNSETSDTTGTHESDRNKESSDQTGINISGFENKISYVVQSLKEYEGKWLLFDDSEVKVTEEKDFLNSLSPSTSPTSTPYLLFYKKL

| SMILES | activity change, negative = inhibition | Potency |
| --- | --- | --- |
| COc1ccc(C(=O)O)c(O)c1OC | -3.04% [at 114 µM] (inactive) | – |
| CCOC(=O)c1c(C)cc(OC)cc1O | -14.8% [at 114 µM] (inactive) | – |
| COC(=O)CCCOc1ccc(Cl)cc1Cl | -13.5% [at 114 µM] (inactive) | – |
| NCC1OC(n2cnc3c(=O)[nH]c(N)nc32)C(O)C1O (centres undefined) | -8.92% [at 114 µM] (inactive) | – |
| Nc1nc2n[nH]nc2c(=O)[nH]1 | 8.12% (inactive) | – |
| CC(=O)OC1CC2C(C)(C)CCC(=O)[C@@]2(C)C2CC[C@@]3(C)C(c4ccoc4)OC(=O)C4OC43[C@]12C (some centres undefined) | -2.6% [at 114 µM] (inactive) | – |
| C=CC(C1=CC(=O)C(OC)=CC1=O)c1ccccc1 (centres undefined) | – | 56.2 µM (active) |
| O=c1c(-c2ccccc2)coc2cc(O)cc(O)c12 | – | 56.2 µM (active) |
| Cc1ccccc1-c1ccc2ncnc(N(C)Cc3ccco3)c2c1 | -18.7% (inactive) | – |
| O=c1c(O)c(-c2ccc(O)c(O)c2)oc2c(OC3OC(CO)C(O)C(O)C3O)c(O)cc(O)c12 (centres undefined) | -8.65% [at 114 µM] (inactive) | – |
| CC1(C)C=CC(=O)[C@]2(C)C1CC(=O)[C@]1(C)C2CC[C@@]2(C)C(c3ccoc3)OC(=O)C3OC321 (some centres undefined) | -13.6% [at 114 µM] (inactive) | – |
| C#C[C@]1(OC(C)=O)CCC2C3CCC4=CC(=O)CCC4C3CC[C@]21C (some centres undefined) | -14.8% [at 114 µM] (inactive) | – |
| COC(=O)c1c(OC)cc2c(c1C)Oc1c(Cl)c(O)c(Cl)c(C)c1C(=O)O2 | – | 56.2 µM (active) |
| O=C1CC[C@@]23/C=C/C(=O)NCCCCNCCCNC(=O)/C=C/c4ccc(c2c4)OC3C1 (some centres undefined) | 165% [at 114 µM] (inactive) | – |
| O=C(O)c1cc(O)c2c(c1)C(=O)c1cc(O)cc(O)c1C2=O | – | 56.2 µM (active) |
| COc1ccc2c(c1)OC/C(=C/c1ccc(O)c(O)c1)C2=O | -12.2% [at 114 µM] (inactive) | – |
| COc1cccc(-c2nc(Nc3ccncc3)c3ccccc3n2)c1 | – | 39.8 µM (active) |
| COc1cc(C/C=C/c2ccccc2)c(OC)cc1O | -12.4% [at 114 µM] (inactive) | – |
| N[C@H](C(=O)O)C(O)C(O)C(O)CO (some centres undefined) | -3.34% [at 114 µM] (inactive) | – |
